Results on three compounds are retold here after PubChem BioAssay AID1725 (National Center for Advancing Translational Sciences (NCATS), 2009).

Structures are written as SMILES. This is one part of the list. Results filed as inconclusive are left out. Unmarked numbers belong to inactive results. Activity calls are given as the source filed them. The call rests on the fitted dose curve; in most records, active means well fitted inhibition curve with a large enough effect; inconclusive means small, poorly fitted or top-dose-only effect, or effect the other way; inactive means no such curve, though single readings can be large or run the other way.

The test is described as follows: Confirmation Concentration-Response Assay for Inhibitors of the ERK Signaling Pathway using a Homogeneous Screening Assay; Stimulation with EGF. The following applies: HEK293 EGF-stimulated ERK phosphorylation, AlphaScreen; series mostly up to 57.5 µM; activity change, negative = inhibition: at the top concentration. From the text: qHTS Assay for Inhibitors of the ERK Signaling Pathway using a Homogeneous Screening Assay
NIH Chemical Genomics Center [NCGC]
NIH Molecular Libraries Screening Centers Network [MLSCN]
Assay Submitter (PI): Dr. Wei Zheng, NCGC/NIH
The Ras/extracellular-signal-regulated kinase (ERK) mitogen activated protein (MAP) kinase signaling pathway (ERK1/2 cascade) plays is a key role in transmitting signals from the cell surface to the nucleus (Nishida and Gotoh 1993; Chang and Karin, 2001). The cascade is initiated by the small G-protein Ras, which recruits Raf […], where activation occurs. Alternatively, this pathway can be activated by elevating intracellular cAMP.
Activation of the ERK pathway is essential in increased cell division and cell survival. Sustained and constitutive activation of the ERK pathway, however, has been linked to uncontrolled cell proliferation, increased cell survival, and tumor progression. Thus, the ERK has been as an attractive target for cancer chemotherapy in the past few years (Sebolt-Leopold and Herrera, 2004). Given its physiological and pathological importance, assessment of ERK phosphorylation has been broadly performed in both basic research and drug discovery. Most assays for the measurement of ERK phosphorylation use the antibody-based detection methods, such as western blot and ELISA. These assays require multiple reagent additions with cell wash steps and are not suitable for high-throughput screening.
The current cell-based ERK phosphorylation assay was performed using AlphaScreen platform. AlphaScreen is a two bead-based proximity-dependent chemical energy transfer luminescent assay platform. […]
HEK293 cells stably expressing type-1 vasopressin receptor (V1b) were maintained in DMEM medium (Invitrogen, Carlsbad, CA) at 37C under a humidified atmosphere containing 5% CO2 and 95% air. […] The ERK phosphorylation in cells was determined using an AlphaScreen assay kit provided by PerkinElmer. […] AC50 values were determined from concentration-response data modeled with the standard Hill equation. […]
Take `CCCNc1ncnc2sc(C)c(C)c12`: the “activity change, negative = inhibition” value was -8.99%.

As to `CN(C)c1cc2c(Nc3ccc4c(cnn4Cc4ccccc4)c3)ncnc2cn1`, the Potency was 2.82 µM (active).

On to `CN(C)c1ccc(Nc2c3c4c(cccc4n(C)c2=O)C(=O)c2ccccc2-3)cc1`, for which the Potency is 11.2 µM (active).
